Assay results from PMC7862700, “An all-to-all approach to the identification of sequence-specific readers for epigenetic DNA modifications on cytosine”.

Columns and labels:
Experiment in all cases: DAPPL (digital affinity profiling via proximity ligation, sequencing); 10 mM Tris-HCl pH 7.5, 50 mM NaCl, 1 mM DTT, 4% glycerol, room temperature, 30 min; GST-TFs on glutathione beads, 16-mer random dsDNA library, 0.1% formaldehyde crosslink after washing; high values mean tight binding
Conditions in all cases: protein: recombinant; tags: N-terminal GST; dsDNA, one strand shown
[1] = biological target: T1, GABPA (Homo sapiens, UniProt Q06546 1-454)
T1 sequence: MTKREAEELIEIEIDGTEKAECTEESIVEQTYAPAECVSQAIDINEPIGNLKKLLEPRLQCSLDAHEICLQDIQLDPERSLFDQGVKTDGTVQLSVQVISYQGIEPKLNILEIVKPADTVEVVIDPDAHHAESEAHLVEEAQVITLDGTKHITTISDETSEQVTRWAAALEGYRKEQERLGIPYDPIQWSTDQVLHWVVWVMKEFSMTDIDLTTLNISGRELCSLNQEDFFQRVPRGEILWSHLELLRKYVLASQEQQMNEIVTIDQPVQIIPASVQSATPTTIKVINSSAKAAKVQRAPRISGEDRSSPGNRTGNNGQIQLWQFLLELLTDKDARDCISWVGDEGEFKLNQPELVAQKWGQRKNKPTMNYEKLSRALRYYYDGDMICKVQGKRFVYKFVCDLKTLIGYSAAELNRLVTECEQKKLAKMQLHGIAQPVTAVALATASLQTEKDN
How it was run: (§1)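 In yeast, human transcription factors were expressed with a GST fusion, then pulled down on glutathione beads and given DNA barcodes. Pooled with a tag-only sample, they were exposed to 200 nmole of a 16-mer random double-stranded DNA library (Tris/NaCl/DTT/glycerol buffer, room temperature, 30 min), washed, crosslinked with 0.1% formaldehyde, proximity-ligated using BsaI/T4 ligase for 1 h at 37 °C, PCR-amplified and read on an Illumina NextSeq500. Each hexamer's frequency of reads for a factor, divided by the matching frequency for the tag-only sample, gives the binding signal.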

[2] = biological target: T2, ERG (Homo sapiens, UniProt P11308 1-479)
T2 sequence: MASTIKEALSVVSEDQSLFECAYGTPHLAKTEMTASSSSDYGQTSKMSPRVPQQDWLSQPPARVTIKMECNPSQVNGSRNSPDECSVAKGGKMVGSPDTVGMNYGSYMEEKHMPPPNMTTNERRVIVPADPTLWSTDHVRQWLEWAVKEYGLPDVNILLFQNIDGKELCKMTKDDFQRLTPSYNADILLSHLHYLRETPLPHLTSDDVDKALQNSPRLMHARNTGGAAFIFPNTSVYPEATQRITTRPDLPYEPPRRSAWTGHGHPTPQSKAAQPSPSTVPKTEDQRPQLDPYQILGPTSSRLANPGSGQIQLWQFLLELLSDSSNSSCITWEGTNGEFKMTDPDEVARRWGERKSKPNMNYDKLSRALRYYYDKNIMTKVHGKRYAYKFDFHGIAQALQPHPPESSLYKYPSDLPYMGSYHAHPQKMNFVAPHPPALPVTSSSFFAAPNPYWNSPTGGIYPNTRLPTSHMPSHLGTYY
How it was run: as §1

[3] = biological target: ELF1 (Homo sapiens, UniProt P32519 1-619)
ELF1, sequence (P32519 whole entry): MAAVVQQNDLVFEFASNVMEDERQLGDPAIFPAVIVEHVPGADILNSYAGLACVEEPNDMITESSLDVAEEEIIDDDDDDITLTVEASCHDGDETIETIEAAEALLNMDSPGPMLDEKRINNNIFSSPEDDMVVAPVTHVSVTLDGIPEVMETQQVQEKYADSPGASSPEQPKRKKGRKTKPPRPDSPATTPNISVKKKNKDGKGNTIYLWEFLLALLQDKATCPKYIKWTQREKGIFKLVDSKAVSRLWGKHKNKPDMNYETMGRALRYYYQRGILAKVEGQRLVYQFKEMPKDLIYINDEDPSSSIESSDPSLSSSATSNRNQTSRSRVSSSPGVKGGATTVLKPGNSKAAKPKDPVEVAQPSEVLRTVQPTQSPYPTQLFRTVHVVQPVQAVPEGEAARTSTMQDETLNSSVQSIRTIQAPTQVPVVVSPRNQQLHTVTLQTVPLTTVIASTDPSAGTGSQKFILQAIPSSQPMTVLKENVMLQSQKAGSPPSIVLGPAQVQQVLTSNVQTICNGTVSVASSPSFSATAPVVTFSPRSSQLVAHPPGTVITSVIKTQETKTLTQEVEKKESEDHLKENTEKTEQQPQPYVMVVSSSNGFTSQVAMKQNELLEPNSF
How it was run: as §1

[4] = biological target: T3, SPIC (Homo sapiens, UniProt Q8N5J4 1-248)
T3 sequence: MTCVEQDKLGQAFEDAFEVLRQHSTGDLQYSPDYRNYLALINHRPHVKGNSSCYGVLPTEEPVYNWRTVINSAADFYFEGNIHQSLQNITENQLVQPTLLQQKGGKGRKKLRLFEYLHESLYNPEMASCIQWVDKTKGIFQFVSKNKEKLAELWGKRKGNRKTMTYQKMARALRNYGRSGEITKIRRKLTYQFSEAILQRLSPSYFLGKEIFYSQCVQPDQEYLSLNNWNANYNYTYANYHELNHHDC
How it was run: as §1

[5] = biological target: ELF4 (Homo sapiens, UniProt Q99607 1-663)
ELF4, sequence (Q99607 whole entry): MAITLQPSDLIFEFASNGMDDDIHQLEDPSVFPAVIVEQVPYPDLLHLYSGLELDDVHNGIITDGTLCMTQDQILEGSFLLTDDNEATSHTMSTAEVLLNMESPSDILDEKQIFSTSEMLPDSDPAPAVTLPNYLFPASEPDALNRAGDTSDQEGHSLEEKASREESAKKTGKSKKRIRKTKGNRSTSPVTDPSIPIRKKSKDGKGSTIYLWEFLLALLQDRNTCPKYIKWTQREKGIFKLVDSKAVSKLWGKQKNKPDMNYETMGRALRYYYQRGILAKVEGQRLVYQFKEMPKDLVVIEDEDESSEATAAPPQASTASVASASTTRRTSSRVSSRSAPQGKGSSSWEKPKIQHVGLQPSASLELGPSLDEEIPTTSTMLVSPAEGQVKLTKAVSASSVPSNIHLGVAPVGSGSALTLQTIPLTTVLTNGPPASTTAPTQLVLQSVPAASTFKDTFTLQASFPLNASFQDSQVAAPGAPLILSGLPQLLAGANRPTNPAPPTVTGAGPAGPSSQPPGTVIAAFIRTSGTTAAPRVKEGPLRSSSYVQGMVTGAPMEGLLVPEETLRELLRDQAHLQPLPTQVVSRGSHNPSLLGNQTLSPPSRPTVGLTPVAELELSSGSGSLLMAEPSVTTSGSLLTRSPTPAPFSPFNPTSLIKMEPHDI
How it was run: as §1

[6] = biological target: T4, ELK4 (Homo sapiens, UniProt P28324-2 1-405)
T4 sequence: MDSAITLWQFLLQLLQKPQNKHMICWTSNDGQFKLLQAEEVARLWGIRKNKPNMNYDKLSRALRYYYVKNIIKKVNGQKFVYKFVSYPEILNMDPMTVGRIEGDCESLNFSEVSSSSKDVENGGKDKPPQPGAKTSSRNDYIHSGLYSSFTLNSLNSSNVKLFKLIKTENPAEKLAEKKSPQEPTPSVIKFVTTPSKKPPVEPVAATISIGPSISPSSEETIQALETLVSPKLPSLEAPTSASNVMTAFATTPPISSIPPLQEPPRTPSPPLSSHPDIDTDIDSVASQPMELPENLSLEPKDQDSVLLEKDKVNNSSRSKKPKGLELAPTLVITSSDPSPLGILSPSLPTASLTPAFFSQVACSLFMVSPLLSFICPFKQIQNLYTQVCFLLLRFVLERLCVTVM
How it was run: as §1

[7] = biological target: T5, ETV2 (Homo sapiens, UniProt O00321 1-342)
T5 sequence: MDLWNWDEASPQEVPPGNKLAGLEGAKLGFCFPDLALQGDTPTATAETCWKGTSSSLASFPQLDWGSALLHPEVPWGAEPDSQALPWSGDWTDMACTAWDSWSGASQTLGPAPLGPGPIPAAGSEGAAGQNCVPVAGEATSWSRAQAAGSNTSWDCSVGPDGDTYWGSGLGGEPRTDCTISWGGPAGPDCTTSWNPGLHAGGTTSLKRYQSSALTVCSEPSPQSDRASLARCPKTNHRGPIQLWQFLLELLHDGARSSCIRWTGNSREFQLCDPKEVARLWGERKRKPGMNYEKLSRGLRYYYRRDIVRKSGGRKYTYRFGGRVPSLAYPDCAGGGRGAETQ
How it was run: as §1

[8] = biological target: ETV1 (Homo sapiens, UniProt P50549 1-477)
ETV1, sequence (P50549 whole entry): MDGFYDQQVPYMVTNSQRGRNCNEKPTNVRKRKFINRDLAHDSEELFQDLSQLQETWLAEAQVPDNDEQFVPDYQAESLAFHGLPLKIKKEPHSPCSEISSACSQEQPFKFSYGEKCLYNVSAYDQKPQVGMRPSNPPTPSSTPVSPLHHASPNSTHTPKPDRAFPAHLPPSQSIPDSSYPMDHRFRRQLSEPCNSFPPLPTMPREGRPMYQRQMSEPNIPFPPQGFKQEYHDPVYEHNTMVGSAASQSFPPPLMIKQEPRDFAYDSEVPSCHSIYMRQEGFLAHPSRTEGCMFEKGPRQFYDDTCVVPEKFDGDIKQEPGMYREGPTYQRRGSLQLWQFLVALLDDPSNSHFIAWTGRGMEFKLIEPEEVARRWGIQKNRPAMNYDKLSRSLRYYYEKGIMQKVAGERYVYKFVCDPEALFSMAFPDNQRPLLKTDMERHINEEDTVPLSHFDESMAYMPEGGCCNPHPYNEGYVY
How it was run: as §1

[9] = biological target: T6, ETV3L (Homo sapiens, UniProt Q6ZN32 1-361)
T6 sequence: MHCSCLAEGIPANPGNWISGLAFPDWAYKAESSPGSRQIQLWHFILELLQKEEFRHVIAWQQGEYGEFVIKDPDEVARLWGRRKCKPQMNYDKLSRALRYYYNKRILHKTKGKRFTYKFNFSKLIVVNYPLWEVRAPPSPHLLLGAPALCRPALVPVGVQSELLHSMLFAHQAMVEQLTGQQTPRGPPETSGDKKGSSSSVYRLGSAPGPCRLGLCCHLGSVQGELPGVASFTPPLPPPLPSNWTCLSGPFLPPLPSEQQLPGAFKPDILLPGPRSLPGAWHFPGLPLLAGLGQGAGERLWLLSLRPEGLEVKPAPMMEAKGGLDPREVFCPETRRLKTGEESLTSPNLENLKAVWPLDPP
How it was run: as §1

[10] = biological target: T7, SPDEF (Homo sapiens, UniProt O95238 1-335)
T7 sequence: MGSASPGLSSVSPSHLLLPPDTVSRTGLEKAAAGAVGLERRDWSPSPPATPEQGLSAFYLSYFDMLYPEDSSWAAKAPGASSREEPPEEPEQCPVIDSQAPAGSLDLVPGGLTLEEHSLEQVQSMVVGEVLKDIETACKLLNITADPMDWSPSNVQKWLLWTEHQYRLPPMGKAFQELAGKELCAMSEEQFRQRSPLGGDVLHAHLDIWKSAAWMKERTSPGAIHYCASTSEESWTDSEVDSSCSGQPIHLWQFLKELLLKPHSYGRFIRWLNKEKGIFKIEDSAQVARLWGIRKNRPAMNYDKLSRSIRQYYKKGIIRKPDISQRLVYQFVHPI
How it was run: as §1

[11] = biological target: T8, ETV3 (Homo sapiens, UniProt P41162-2 1-143)
T8 sequence: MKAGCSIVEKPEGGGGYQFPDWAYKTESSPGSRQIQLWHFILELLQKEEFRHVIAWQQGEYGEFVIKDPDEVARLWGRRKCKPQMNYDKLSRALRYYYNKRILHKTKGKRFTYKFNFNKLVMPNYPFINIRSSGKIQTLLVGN
How it was run: as §1

[12] = biological target: T9, EHF (Homo sapiens, UniProt Q9NZC4 1-300)
T9 sequence: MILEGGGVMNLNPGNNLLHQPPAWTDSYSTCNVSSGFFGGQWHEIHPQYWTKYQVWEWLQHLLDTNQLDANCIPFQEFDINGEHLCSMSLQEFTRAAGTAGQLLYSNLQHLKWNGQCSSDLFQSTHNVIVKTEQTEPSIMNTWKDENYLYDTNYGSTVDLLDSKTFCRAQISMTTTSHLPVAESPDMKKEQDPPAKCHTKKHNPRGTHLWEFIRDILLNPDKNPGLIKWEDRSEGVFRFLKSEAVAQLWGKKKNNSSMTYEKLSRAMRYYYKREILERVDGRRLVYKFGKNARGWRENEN
How it was run: as §1

[13] = biological target: SPIB (Homo sapiens, UniProt Q01892 1-262)
SPIB, sequence (Q01892 whole entry): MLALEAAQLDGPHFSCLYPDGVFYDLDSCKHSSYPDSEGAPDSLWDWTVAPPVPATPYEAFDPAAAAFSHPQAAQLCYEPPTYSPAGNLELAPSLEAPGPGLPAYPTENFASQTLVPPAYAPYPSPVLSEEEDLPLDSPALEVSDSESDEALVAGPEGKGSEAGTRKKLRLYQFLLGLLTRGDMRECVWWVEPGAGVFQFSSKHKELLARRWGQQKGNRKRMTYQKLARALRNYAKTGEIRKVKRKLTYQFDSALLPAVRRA
How it was run: as §1

[14] = biological target: T10, ELF3 (Homo sapiens, UniProt P78545 1-371)
T10 sequence: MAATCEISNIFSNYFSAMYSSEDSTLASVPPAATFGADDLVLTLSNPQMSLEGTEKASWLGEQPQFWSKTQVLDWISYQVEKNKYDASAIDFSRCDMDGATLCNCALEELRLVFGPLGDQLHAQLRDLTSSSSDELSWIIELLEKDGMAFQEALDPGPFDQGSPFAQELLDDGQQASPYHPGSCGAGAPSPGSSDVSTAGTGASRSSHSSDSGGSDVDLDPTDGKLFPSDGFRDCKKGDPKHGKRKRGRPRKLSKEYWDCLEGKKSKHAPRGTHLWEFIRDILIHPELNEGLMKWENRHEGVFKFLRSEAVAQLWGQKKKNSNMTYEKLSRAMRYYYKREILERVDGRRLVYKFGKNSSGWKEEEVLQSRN
How it was run: as §1

[15] = biological target: T11, ERF (Homo sapiens, UniProt P50548 1-548)
T11 sequence: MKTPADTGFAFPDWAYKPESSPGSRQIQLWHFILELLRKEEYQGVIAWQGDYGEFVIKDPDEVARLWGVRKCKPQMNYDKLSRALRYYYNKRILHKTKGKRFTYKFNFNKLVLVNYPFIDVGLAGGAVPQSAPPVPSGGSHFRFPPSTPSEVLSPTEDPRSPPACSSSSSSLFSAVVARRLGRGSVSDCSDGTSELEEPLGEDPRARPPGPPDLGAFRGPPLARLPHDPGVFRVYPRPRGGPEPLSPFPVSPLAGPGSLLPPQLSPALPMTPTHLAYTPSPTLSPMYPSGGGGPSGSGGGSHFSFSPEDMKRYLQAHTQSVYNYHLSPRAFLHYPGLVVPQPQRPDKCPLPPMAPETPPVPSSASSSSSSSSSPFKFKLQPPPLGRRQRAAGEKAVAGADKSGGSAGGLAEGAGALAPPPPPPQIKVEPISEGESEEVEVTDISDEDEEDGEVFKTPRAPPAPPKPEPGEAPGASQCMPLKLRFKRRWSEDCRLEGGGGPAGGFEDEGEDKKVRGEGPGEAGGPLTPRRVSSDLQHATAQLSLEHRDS
How it was run: as §1

[16] = biological target: T12, ETS2 (Homo sapiens, UniProt P15036 1-469)
T12 sequence: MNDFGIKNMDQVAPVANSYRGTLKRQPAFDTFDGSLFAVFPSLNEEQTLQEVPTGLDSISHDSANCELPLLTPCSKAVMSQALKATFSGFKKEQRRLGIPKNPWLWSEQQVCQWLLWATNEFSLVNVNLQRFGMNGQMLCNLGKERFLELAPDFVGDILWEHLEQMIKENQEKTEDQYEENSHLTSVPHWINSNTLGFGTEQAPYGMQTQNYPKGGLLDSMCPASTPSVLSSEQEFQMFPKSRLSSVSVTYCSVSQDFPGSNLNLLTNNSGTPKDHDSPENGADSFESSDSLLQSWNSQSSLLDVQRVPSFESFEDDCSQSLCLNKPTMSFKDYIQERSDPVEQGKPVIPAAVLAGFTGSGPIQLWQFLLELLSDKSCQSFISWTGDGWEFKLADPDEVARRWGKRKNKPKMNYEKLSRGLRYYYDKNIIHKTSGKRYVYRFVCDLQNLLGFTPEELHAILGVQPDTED
How it was run: as §1

[17] = biological target: T13, ELF5 (Homo sapiens, UniProt Q9UKW6-2 1-255)
T13 sequence: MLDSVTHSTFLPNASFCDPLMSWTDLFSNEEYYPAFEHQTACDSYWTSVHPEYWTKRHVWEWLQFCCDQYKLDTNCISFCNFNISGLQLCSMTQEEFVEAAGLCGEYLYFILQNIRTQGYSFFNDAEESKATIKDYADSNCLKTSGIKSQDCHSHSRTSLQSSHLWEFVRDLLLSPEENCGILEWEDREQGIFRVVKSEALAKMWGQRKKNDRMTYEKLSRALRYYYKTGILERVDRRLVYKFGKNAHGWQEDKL
How it was run: as §1

Row | Sequence | binding signal [1] | binding signal [2] | binding signal [3] | binding signal [4] | binding signal [5] | binding signal [6] | binding signal [7] | binding signal [8] | binding signal [9] | binding signal [10] | binding signal [11] | binding signal [12] | binding signal [13] | binding signal [14] | binding signal [15] | binding signal [16] | binding signal [17]
1 | CCTAGG | 1.04 fold enrichment (6-mer frequency, TF over GST control) | 1 fold enrichment (6-mer frequency, TF over GST control) | 1.07 fold enrichment (6-mer frequency, TF over GST control) | 1.1 fold enrichment (6-mer frequency, TF over GST control) | 1.07 fold enrichment (6-mer frequency, TF over GST control) | 1.04 fold enrichment (6-mer frequency, TF over GST control) | 1.03 fold enrichment (6-mer frequency, TF over GST control) | 1.02 fold enrichment (6-mer frequency, TF over GST control) | 1.03 fold enrichment (6-mer frequency, TF over GST control) | 1.02 fold enrichment (6-mer frequency, TF over GST control) | 1.1 fold enrichment (6-mer frequency, TF over GST control) |  |  |  |  |  | 
2 | AGACTC |  |  |  | 1.06 fold enrichment (6-mer frequency, TF over GST control) |  |  |  |  |  |  |  |  |  |  |  |  | 
3 | GTGTCT |  | 1.1 fold enrichment (6-mer frequency, TF over GST control) | 1.06 fold enrichment (6-mer frequency, TF over GST control) | 1.16 fold enrichment (6-mer frequency, TF over GST control) | 1.02 fold enrichment (6-mer frequency, TF over GST control) |  | 1.15 fold enrichment (6-mer frequency, TF over GST control) | 1.09 fold enrichment (6-mer frequency, TF over GST control) | 1.09 fold enrichment (6-mer frequency, TF over GST control) | 1.09 fold enrichment (6-mer frequency, TF over GST control) | 1.02 fold enrichment (6-mer frequency, TF over GST control) | 1.06 fold enrichment (6-mer frequency, TF over GST control) | 1.03 fold enrichment (6-mer frequency, TF over GST control) | 1 fold enrichment (6-mer frequency, TF over GST control) | 1.06 fold enrichment (6-mer frequency, TF over GST control) | 1.03 fold enrichment (6-mer frequency, TF over GST control) | 1.13 fold enrichment (6-mer frequency, TF over GST control)
